Assay [1] in a line: NCI Yeast Anticancer Drug Screen. Data for the rad50 strain (AID 155).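 Also: 0% = growth of vehicle-only cultures of the same strain.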 The following applies: S. cerevisiae rad50 strain growth inhibition, stronger effect = higher value. The procedure, abridged: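 Yeast carrying a defined DNA repair defect were exposed to test compounds, and growth was compared with vehicle-treated controls to give percent inhibition.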
Assay [2] in a line: NCI Yeast Anticancer Drug Screen. Data for the mec2-1 strain (AID 157). The settings on record: S. cerevisiae mec2-1 strain, stronger effect = higher value. The procedure, abridged: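 Readout is yeast growth inhibition, normalised to vehicle-treated controls, in the mec2-1 strain exposed to compound.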
Assay [3] in a line: NCI Yeast Anticancer Drug Screen. Data for the sgs1 mgt1 strain (AID 161).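 Also: 0% = growth of cultures given vehicle only.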 The following applies: S. cerevisiae sgs1 mgt1 strain, stronger effect = higher value. The procedure, abridged: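 Growth of a repair-deficient yeast mutant was monitored after compound treatment and expressed as inhibition relative to vehicle-treated cultures.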
Assay [4] is described as follows: NCI Yeast Anticancer Drug Screen. Data for the cln2 rad14 strain (AID 165).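 Also: 0% = growth equal to vehicle treated cultures.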 The following applies: S. cerevisiae cln2 rad14 strain, stronger effect = higher value. Summed up: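 Relative to vehicle controls, growth inhibition of compound-treated cln2 rad14 yeast was recorded.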
Assay [5] is described as follows: NCI Yeast Anticancer Drug Screen. Data for the bub3 strain (AID 167). The following applies: S. cerevisiae bub3 mutant strain, stronger effect = higher value. Summed up: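 Compounds were applied to a genetically altered yeast strain carrying a cell-cycle control defect. Growth inhibition was scored against vehicle-treated controls.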
The nature of assay [6]: NCI Yeast Anticancer Drug Screen. Data for the mlh1 rad18 strain (AID 175). The settings on record: S. cerevisiae mlh1 rad18 strain growth inhibition, stronger effect = higher value. Summed up:
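Test agents were incubated with a yeast strain of defined genotype (DNA damage repair defect). Inhibition of growth was derived by comparison with vehicle-exposed cultures.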

Setting [7] is: at 5.0 µM (retest, dose inferred, filed as 0.5).
Setting [8] is: at 50.0 µM (retest, dose inferred, filed as 5.0).

Molecules are shown by their SMILES. The panel holds about 79,000 compounds, 15% with a hit somewhere; the sample as a whole holds those more often. A number with no mark means an inactive call. The source made the active and inactive calls. Rule as the data show it: active = growth inhibition above about 70%; inactive = the rest.

For `C=C(C)C1CC2(C)C(C)CC(O)CC2C(OC(=O)C=C(C)C)C1O` (configuration not stated), the growth inhibition in assay [1] (setting [7]) was 26%; in assay [1] (setting [8]), 73% (active); in assay [1] (at 50.0 µM), 78.3% (active); in assay [2] (setting [7]) it was 12%; in assay [2] (setting [8]), 58%; in assay [2] (at 50.0 µM), 69.1%. Also, the growth inhibition in assay [3] (setting [7]) is 21%; in assay [3] (setting [8]), 78% (active); in assay [3] (at 50.0 µM), 79.8% (active); in assay [4] (setting [7]) it was 17%; in assay [4] (setting [8]), 25%; in assay [4] (at 50.0 µM) it was 47%. For the same compound, the growth inhibition in assay [5] (setting [7]) was 15%; in assay [5] (setting [8]) it was 78% (active); in assay [5] (at 50.0 µM) it was 80.1% (active); in assay [6] (setting [7]) it was 32%; in assay [6] (setting [8]), 82% (active); in assay [6] (at 50.0 µM) it was 69%.
Regarding `Cc1nn(CCO)c(C)c1N=[N+]([O-])c1c(C)nn(CCO)c1C`, the growth inhibition in assay [1] (setting [7]) was 12%; in assay [1] (setting [8]), 98% (active); in assay [1] (at 50.0 µM), 88.8% (active); in assay [2] (setting [7]) it was 12%; in assay [2] (setting [8]), 98% (active); in assay [2] (at 50.0 µM), 91.8% (active). Also, the growth inhibition in assay [3] (setting [7]) was 24%; in assay [3] (setting [8]), 98% (active); in assay [3] (at 50.0 µM), 89.3% (active); in assay [4] (setting [7]), 9%; in assay [4] (setting [8]), 95% (active); in assay [4] (at 50.0 µM), 86% (active). Further, the growth inhibition was 20% in assay [5] (setting [7]); 97% (active) in assay [5] (setting [8]); 90.6% (active) in assay [5] (at 50.0 µM); 27% in assay [6] (setting [7]); 98% (active) in assay [6] (setting [8]); 89.1% (active) in assay [6] (at 50.0 µM).
For the compound `Oc1cc(Cl)ccc1Cc1ccc(Cl)cc1O`, the growth inhibition in assay [1] (setting [7]) is 97% (active); in assay [1] (setting [8]), 100% (active); in assay [1] (at 50.0 µM), 99.8% (active); in assay [2] (setting [7]) it was 99% (active); in assay [2] (setting [8]), 100% (active); in assay [2] (at 50.0 µM) it was 99.7% (active). The growth inhibition is 98% (active) in assay [3] (setting [7]); 100% (active) in assay [3] (setting [8]); 99.6% (active) in assay [3] (at 50.0 µM); 98% (active) in assay [4] (setting [7]); 94% (active) in assay [4] (setting [8]); 99.5% (active) in assay [4] (at 50.0 µM). Moreover, the growth inhibition was 99% (active) in assay [5] (setting [7]); 100% (active) in assay [5] (setting [8]); 99.6% (active) in assay [5] (at 50.0 µM); 96% (active) in assay [6] (setting [7]); 96% (active) in assay [6] (setting [8]); 99.7% (active) in assay [6] (at 50.0 µM).
As to `O=C1c2ccccc2Cc2cccc(Cl)c21`, the growth inhibition in assay [1] (setting [7]) is 15%; in assay [1] (setting [8]) it was 72% (active); in assay [1] (at 50.0 µM) it was 88.5% (active); in assay [2] (setting [7]) it was 6%; in assay [2] (setting [8]), 15%; in assay [2] (at 50.0 µM) it was 24.3%. The growth inhibition is 4% in assay [3] (setting [7]); 13% in assay [3] (setting [8]); 28.6% in assay [3] (at 50.0 µM); 0% in assay [4] (setting [7]); 5% in assay [4] (setting [8]); 17.4% in assay [4] (at 50.0 µM). Moreover, the growth inhibition is 1% in assay [5] (setting [7]); 19% in assay [5] (setting [8]); 13.8% in assay [5] (at 50.0 µM); 2% in assay [6] (setting [7]); 17% in assay [6] (setting [8]); 33% in assay [6] (at 50.0 µM).
Consider `Nc1ccc(-c2ccc(N)c(S(=O)(=O)O)c2)cc1S(=O)(=O)O`, for which the growth inhibition in assay [1] (setting [7]) is 4%; in assay [1] (setting [8]), 2%; in assay [1] (at 50.0 µM), -11.9%; in assay [2] (setting [7]), 4%; in assay [2] (setting [8]) it was 12%; in assay [2] (at 50.0 µM) it was -9%. Further, the growth inhibition was 5% in assay [3] (setting [7]); 3% in assay [3] (setting [8]); 7.85% in assay [3] (at 50.0 µM); 9% in assay [4] (setting [7]); 24% in assay [4] (setting [8]); 49% in assay [4] (at 50.0 µM). Moreover, the growth inhibition in assay [6] (setting [7]) is 13%; in assay [6] (setting [8]) it was 6%; in assay [6] (at 50.0 µM), -21.8%.
Consider `CC(/C=N/NC(N)=S)Cc1ccc(C(C)C)cc1` (configuration not stated), for which the growth inhibition is 28% in assay [1] (setting [7]); 82% (active) in assay [1] (setting [8]); 91.3% (active) in assay [1] (at 50.0 µM); 45% in assay [2] (setting [7]); 74% (active) in assay [2] (setting [8]); 92.5% (active) in assay [2] (at 50.0 µM). Also, the growth inhibition in assay [3] (setting [7]) is 98% (active); in assay [3] (setting [8]), 97% (active); in assay [4] (setting [7]), 98% (active); in assay [4] (setting [8]), 98% (active); in assay [5] (setting [7]), 99% (active); in assay [5] (setting [8]), 97% (active). For the same compound, the results for the growth inhibition in assay [6] (setting [7]), in assay [6] (setting [8]) and in assay [6] (at 50.0 µM) were 32%, 74% (active) and 91.1% (active), respectively.
As for `Oc1ccc(Cc2cccc(Cl)c2)c(O)c1`, the growth inhibition in assay [1] (setting [7]) is -1%; in assay [1] (setting [8]), 92% (active); in assay [2] (setting [7]), -7%; in assay [2] (setting [8]), 96% (active); in assay [3] (setting [7]), -4%; in assay [3] (setting [8]) it was 97% (active). Besides, the growth inhibition in assay [4] (setting [7]) was 4%; in assay [4] (setting [8]), 98% (active); in assay [5] (setting [7]), 0%; in assay [5] (setting [8]), 92% (active); in assay [6] (setting [7]) it was -3%; in assay [6] (setting [8]) it was 90% (active).
For `CCCCCCCCCCCCCCCC[N+](C)(C)C`, the growth inhibition is 53% in assay [1] (setting [7]); 94% (active) in assay [1] (setting [8]); 91.3% (active) in assay [1] (at 50.0 µM); 45% in assay [2] (setting [7]); 87% (active) in assay [2] (setting [8]); 93.1% (active) in assay [2] (at 50.0 µM). For the same compound, the growth inhibition is 93% (active) in assay [3] (setting [7]); 97% (active) in assay [3] (setting [8]); 82% (active) in assay [4] (setting [7]); 97% (active) in assay [4] (setting [8]); 97% (active) in assay [5] (setting [7]); 96% (active) in assay [5] (setting [8]). The results for the growth inhibition in assay [6] (setting [7]), in assay [6] (setting [8]) and in assay [6] (at 50.0 µM) were 30%, 84% (active) and 91.7% (active), respectively.
On to `COc1cccc(NC(=O)C(C#N)=C(SC)SC)c1`, for which the growth inhibition in assay [1] (setting [7]) was 30%; in assay [1] (setting [8]), 96% (active); in assay [2] (setting [7]) it was 25%; in assay [2] (setting [8]) it was 92% (active); in assay [3] (setting [7]), 49%; in assay [3] (setting [8]), 95% (active). Besides, the growth inhibition in assay [3] (at 50.0 µM) is 91.2% (active); in assay [4] (setting [7]), 34%; in assay [4] (setting [8]) it was 41%; in assay [4] (at 50.0 µM), 43%; in assay [5] (setting [7]), 42%; in assay [5] (setting [8]), 95% (active). Also, the growth inhibition in assay [5] (at 50.0 µM) is 91.2% (active); in assay [6] (setting [7]) it was 23%; in assay [6] (setting [8]), 59%; in assay [6] (at 50.0 µM), 90% (active).
In the case of `CSc1nc(C)c(C(=O)CCN2CCN(c3ccccn3)CC2)s1`, the growth inhibition in assay [1] (setting [7]) is -3%; in assay [1] (setting [8]) it was 99% (active); in assay [1] (at 50.0 µM), 86.8% (active); in assay [2] (setting [7]), -3%; in assay [2] (setting [8]) it was 100% (active); in assay [2] (at 50.0 µM), 78% (active). The growth inhibition was -23% in assay [3] (setting [7]); 99% (active) in assay [3] (setting [8]); 66.2% in assay [3] (at 50.0 µM); -1% in assay [5] (setting [7]); 100% (active) in assay [5] (setting [8]); 79.5% (active) in assay [5] (at 50.0 µM). The values for the growth inhibition in assay [6] (setting [7]), in assay [6] (setting [8]) and in assay [6] (at 50.0 µM) were -3%, 99% (active) and 58.6%, respectively.
`Cn1c(COC(=O)NC2CCCCC2)c(COC(=O)NC2CCCCC2)c2ccc3cc(Cl)c(Cl)cc3c21`: the growth inhibition is 8% in assay [1] (setting [7]); 31% in assay [1] (setting [8]); 18.1% in assay [1] (at 50.0 µM); -5% in assay [2] (setting [7]); 8% in assay [2] (setting [8]); 23.2% in assay [2] (at 50.0 µM). For the same compound, the growth inhibition in assay [3] (setting [7]) was -3%; in assay [3] (setting [8]), 29%; in assay [3] (at 50.0 µM) it was 56.5%; in assay [6] (setting [7]) it was 9%; in assay [6] (setting [8]) it was 11%; in assay [6] (at 50.0 µM) it was 21.8%.

(Values after PubChem BioAssay (NCI).)
